# CYP2C9 inhib: blockers of cytochrome P450 2C9 activity – biochemical, luminescence, ADME assay, primary screen; P11712; CYP2C9 Supersomes, luciferin-H conversion; inhibition, % at 5 µM; 20% of 96,000 active; AID 777, 2007;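 active = blocking of liver enzyme CYP2C9 beyond about 50% at 5 µM, limit read from the data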
# Pyk2 oligo antag: antagonists of Pyk2 self-association, primary screen, Q293 cells, FERM NanoBiT luminescence, HTS. Protein-tyrosine kinase 2-beta (Homo sapiens), Q14289. active compounds read low. z-score (the deposit names both 25 µM and 10 µM). 0.83% of 99,000 active. AID 1347419, 2020;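 active = Z-score of -3 or lower, scaled per plate to the spread of control and sample wells; inactive = z-score above -3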;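 also: negative z-score means lost luminescence so less FERM oligomerization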
# CYP2C19 act: human CYP2C19 activators, primary screen, biochemical, luminescence; 96,000 tested, under 10 active; Cytochrome P450 2C19 (Homo sapiens), P33261; recombinant CYP2C19, luciferin-H EGE luminescence; active compounds read high; 0 = fully inhibited enzyme, 1 = untreated enzyme; AID 1025, 2008; activation factor at 5 µM;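 active = activation factor of at least 2 at 5 µM in the primary screen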;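 also: 0 = wells with 2.5 mM tranylcypromine and 1 = vehicle-only wells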
# Target sequence (P33261 whole entry, looked up): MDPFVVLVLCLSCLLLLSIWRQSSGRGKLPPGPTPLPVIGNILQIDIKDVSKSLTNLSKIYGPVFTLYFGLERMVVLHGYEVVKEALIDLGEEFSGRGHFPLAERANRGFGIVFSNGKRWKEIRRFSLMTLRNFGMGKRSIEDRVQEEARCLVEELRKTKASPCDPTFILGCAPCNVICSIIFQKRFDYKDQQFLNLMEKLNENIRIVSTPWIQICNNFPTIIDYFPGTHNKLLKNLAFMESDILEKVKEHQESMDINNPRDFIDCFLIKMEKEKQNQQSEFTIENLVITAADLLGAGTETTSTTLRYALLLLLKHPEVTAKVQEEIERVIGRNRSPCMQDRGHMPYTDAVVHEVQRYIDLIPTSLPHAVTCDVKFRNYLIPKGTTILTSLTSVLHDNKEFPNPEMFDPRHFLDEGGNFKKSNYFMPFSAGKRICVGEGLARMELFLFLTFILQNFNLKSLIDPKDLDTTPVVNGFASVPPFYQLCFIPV
# Cav3 T inh: Cav3.2 calcium influx blockers – cell-based, Fluo-4 calcium fluorescence, FDSS, MLSMR library, primary screen. Cav3.2-expressing cells; active compounds read low. B-score at 10 µM. 4% of 100,000 active;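 active = single-dose well whose peak fluorescence ratio is a statistical outlier from its plate by either plate-standardised score or position-corrected B-score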
# CYP2C19 inh: blockers of cytochrome P450 2C19 activity – biochemical, luminescence, ADME assay, primary screen; AID 778, 2007; inhibition, % at 5 µM; P33261; CYP2C19 Supersomes, luciferin-H EGE luminescence, 30 min; 21% of 96,000 active;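 active = CYP2C19 inhibition above a set limit at 5 µM in the primary screen, cut at about 50% in these data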;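 also: plate controls were negative control wells for no effect and 2.5 mM tranylcypromine positive control for full effect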
# CYP2C9 act: human CYP2C9 activators, primary screen, biochemical, luminescence. recombinant CYP2C9, luciferin-H conversion; active compounds read high; factor 1 = untreated enzyme, 0 = blocked. Cytochrome P450 2C9 (Homo sapiens), P11712. activation factor at 5 µM. AID 1024, 2008. 1.4% of 96,000 active;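 active = activation factor of 2 or more for CYP2C9 at a 5 µM dose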;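 also: 0 = sulfaphenazole-blocked wells and 1 = vehicle-only wells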
# Numbers without * were called inactive; . = not tested or not shown. This is a sample that favours compounds with a hit; in the whole collection about 27% have one here.
SMILES,CYP2C9 inhib,Pyk2 oligo antag,CYP2C19 act,Cav3 T inh,CYP2C19 inh,CYP2C9 act
O=C(Nc1ccc2c(c1)Cc1ccccc1-2)c1ccco1,9,-1.2,0.9,0.41,10,0.9
COc1ccc(S(=O)(=O)N(C)CC(=O)Nc2ccccc2OC)cc1C,-29,-0.64,0.1,-0.52,93*,1.3
CC(=O)N1CCN(C(=S)c2ccc(N(C)C)cc2)CC1,8,0.28,0.8,-0.058,16,0.9
CCCCN(CCCC)C(=O)CSc1nnc2n(C)c(=O)c3c4c(sc3n12)CCCC4,.,-0.14,.,-3.7,.,.
O/N=C(\c1ccc(Cl)cc1)c1cc2ccccc2o1,36,-0.87,0.9,.,15,0.6
N/C(COc1ccccc1)=N\NC(=O)c1cccnc1Oc1ccccc1,-3,-0.2,0.6,0.13,37,1
COc1ccccc1/C=C/C=N/N1CCN(Cc2cccc3ccccc23)CC1,-6,-0.57,0.9,.,6,1.1
CC[C@H](C)/C=C/C1=CC2=C(Cl)C(=O)[C@@]3(C)OC(=O)C(C(=O)[C@H](C)[C@@H](C)O)=C3C2=CO1,.,.,.,-0.39,.,.
O=c1[nH]cnc2nn(-c3ccccc3)nc12,10,1.1,0.8,-3.7*,25,0.9
Cc1ccc(NC(=O)CCn2cccc2)cc1F,61*,-0.17,0,0.0059,96*,0.4
Cn1c(=O)n(C)c2cc(NC(=O)CCl)ccc21,35,-0.54,0.9,0.62,6,0.7
O=c1cc(-c2ccccc2)[nH]c2[nH]n(-c3ccccc3)c(=O)c12,56*,-3.8*,1,-0.3,0,0.4
Cc1c(OCc2ccccc2)c(=O)ccn1Cc1ccc(Cl)cc1,57*,0.11,0.7,-0.12,31,0.4
Cc1ccc(OCC(=O)NC2CCCC2)c(C)c1,6,1.5,0.5,0.29,47,0.9
CCOC(=O)CSc1nnc(CSc2nc3sc4c(c3c(=O)[nH]2)CCC4)n1C,17,1.4,0.9,0.3,6,0.8
Cc1nn2c(N3CCN(C(=O)c4ccco4)CC3)cc(C(C)(C)C)nc2c1-c1ccccc1,58*,.,0.9,-6.7*,9,0.4
CCOC(=O)N1CCN(S(=O)(=O)c2ccc(C)c(C)c2)CC1,-63,0.09,0.6,-3.1,41,1.6
O=C(O)c1cccc(COc2ccccc2Cl)c1,95*,1.4,0,0.75,97*,0
O=C(NC1CC1)c1sccc1-n1cccc1,47,0.52,0.8,-0.093,15,0.5
CC(C)CC(OC(=O)c1cccs1)C(=O)NCc1cccs1 (centres undefined),92*,-0.23,0,-0.92,95*,0.1
COc1ccccc1NC(=O)CCC(=O)O,56*,-0.04,0.9,-0.057,14,0.4
Cc1nn(C)c(C)c1S(=O)(=O)N1CCC(C(=O)NCCC2=CCCCC2)CC1,-110,.,1.2,0.47,-16,2.1*
Nc1nonc1-c1nc2ccccc2n1CC(=O)N/N=C\c1ccc(-c2ccc(Cl)cc2)o1,-1,0.26,1.1,-0.045,-10,1
CCC(C)(C)n1nnnc1CN(Cc1ccc(Cl)cc1)Cc1ccco1,96*,-0.15,0,.,97*,0
O=C(CSc1nc2ccccc2[nH]1)NC1CCS(=O)(=O)C1 (centres undefined),-6,0.16,0.9,0.48,7,1.1
SMILES,CYP2C9 inhib,Pyk2 oligo antag,CYP2C19 act,Cav3 T inh,CYP2C19 inh,CYP2C9 act
COc1ccc(CCNc2oc(-c3cccc4ccccc34)nc2P(=O)(OC)OC)cc1OC,.,-0.88,.,.,.,.
CCn1c(SCC(=O)Nc2cc(C)on2)nnc1-c1ccco1,33,-0.04,0.5,-0.16,53*,0.7
COn1c(SCC(=O)N(C)C)nc2ccccc2c1=O,-12,0.63,0.9,0.54,13,1.1
CSC(=NNC(=O)c1ccc(O)cc1)SC,10,0.81,0.9,-0.06,10,0.9
N#Cc1c(N)nc2c3c(sc(=N)c2c1N)NC(=O)CC3c1c(F)cccc1Cl (centres undefined),-4,-1.1,1.1,0.87,-14,1
COc1cccc(OCCNC(=O)c2cccc(OC)c2)c1,-18,0.56,0,-1.4,97*,1.2
COc1ccc(S(N)(=O)=O)cc1C(=O)NCC1(N2CCCCC2)CCCCC1,-7,-0.05,1,0.34,1,1.1
CCOC(=O)N1CCN(S(=O)(=O)c2cccc3ccc(C)nc23)CC1,-69,1.1,0.3,0.32,66*,1.7
COc1cc(N)c(Cl)cc1C(=O)N[C@@H]1CCN(CCCOc2ccc(F)cc2)C[C@@H]1OC,.,.,.,-0.023,.,.
Cn1c(C(=O)N2CCCC(C(=O)NCCCc3ccccc3)C2)cc2sccc21 (centres undefined),23,0.52,0.7,-4.2*,33,0.8
Cc1ccc2nc(/C(C#N)=C\c3ccc(N4CCOCC4)o3)[nH]c2c1,.,0.19,.,-5*,.,.
O=C(OCc1ccccc1Cl)c1ccc(-n2cnnc2)cc1,90*,1.5,0,0.56,98*,0.1
C#CCOCCOCCOCCNc1nc(N2CCOCC2)nc(N2CCN(C(=O)[C@H](CCC(=O)O)n3cc(C(N)Cc4ccc(O)cc4)nn3)CC2)n1 (some centres undefined),.,.,.,1.2,.,.
Cc1cc(C)c2c(CC(=O)Nc3nccs3)coc2c1,20,-0.68,0.9,.,12,0.8
CCOC(=O)C1=C(C)OC(N)=C(C#N)C1c1c(C)nn(-c2ccccc2)c1Cl (centres undefined),74*,-0.83,0.2,-9.2*,83*,0.3
COCCCNC(=O)C(F)(F)C(F)(F)C(=O)NCCCOC,-4,-0.66,1,0.3,0,1
Cc1cc(Cl)ccc1N(CC(=O)N=Nc1c(O)[nH]c2ccccc12)S(C)(=O)=O,53*,-1.9,0.2,-1.6,76*,0.5
O=C(NC(=O)c1cccc(Cl)c1)OC[C@@H]1CCCN2CCCCC12 (some centres undefined),5,.,1,0.92,2,0.9
Cc1ccc(C(C)NC(=O)c2c(C)noc2C)cc1C (centres undefined),24,0.33,0.4,-3.8*,61*,0.8
O=C(CN1CCN(CCC(=O)Nc2ccccc2F)CC1)Nc1ccc(F)cc1,64*,-0.83,0.8,0.13,15,0.4

# Screening data: PubChem, several laboratories
